# The full list was thinned out, with the strongest signals kept by preference.
# Experiments:
# Test in all cases: glycan array binding signal (z-score within array); higher = stronger binding
# Conditions in all cases: glycan notation: IUPAC condensed, linker removed
# [1] = system: Gal(b1-3)[GlcNAc(b1-6)]GalNAc
# Method in brief: (§1)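 Glycan array data were curated from 3228 arrays in the Consortium for Functional Glycomics database and kept only where the protein sequence was available. Glycan names were converted to IUPAC-condensed notation, and columns mapping to the same glycan were averaged. The binding signal is a within-array Z-score, averaged across arrays of the same protein sequence at different concentrations or buffers and across linkers. Negative Z-scores can be read as non-binding.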
# [2] = system: Gal(b1-3)[Neu5Ac(a2-6)]GlcNAc(b1-4)Gal(b1-4)Glc
# Method in brief: as §1
# [3] = system: Gal(b1-4)GlcNAc(b1-2)Man(a1-3)Man(b1-4)GlcNAc(b1-4)GlcNAc
# Method in brief: as §1
# [4] = system: Gal(b1-4)GlcNAc(b1-2)[Gal(b1-4)GlcNAc(b1-6)]Man(a1-6)[GlcNAc(b1-4)][Gal(b1-4)GlcNAc(b1-2)Man(a1-3)]Man(b1-4)GlcNAc(b1-4)GlcNAc
# Method in brief: as §1
# [5] = system: Gal(b1-4)GalNAc(a1-3)[Fuc(a1-2)]Gal(b1-4)GlcNAc
# Method in brief: as §1
# [6] = system: Gal(b1-3)[Fuc(a1-4)]GlcNAc
# Method in brief: as §1
# [7] = system: Gal(b1-4)GlcNAc(b1-2)Man(a1-3)[Gal(b1-4)GlcNAc(b1-2)Man(a1-6)]Man(b1-4)GlcNAc(b1-4)[Fuc(a1-6)]GlcNAc
# Method in brief: as §1
# [8] = system: Gal(b1-4)GlcNAc(b1-2)Man(a1-3)[Gal(b1-4)GlcNAc(b1-2)Man(a1-6)][Gal(b1-4)GlcNAc(b1-4)]Man(b1-4)GlcNAc(b1-4)[Fuc(a1-6)]GlcNAc
# Method in brief: as §1
# [9] = system: Gal(b1-4)GlcNAc(b1-2)Man(a1-3)[Gal(b1-4)GlcNAc(b1-2)][GlcNAc(b1-4)]Man(b1-4)GlcNAc(b1-4)GlcNAc
# Method in brief: as §1
# [10] = system: Gal(b1-4)GlcNAc(b1-2)[Gal(b1-4)GlcNAc(b1-4)]Man(a1-3)[Gal(b1-4)GlcNAc(b1-2)[Gal(b1-4)GlcNAc(b1-6)]Man(a1-6)]Man(b1-4)GlcNAc(b1-4)GlcNAc
# Method in brief: as §1
# [11] = system: Gal(b1-4)GlcNAc(b1-2)[Gal(b1-4)GlcNAc(b1-4)]Man(a1-3)[GlcNAc(b1-4)][Gal(b1-4)GlcNAc(b1-2)Man(a1-6)]Man(b1-4)GlcNAc(b1-4)GlcNAc
# Method in brief: as §1
# [12] = system: Gal(b1-4)GlcNAc(b1-3)Gal(b1-4)GlcNAc(b1-2)Man(a1-3)[Gal(b1-4)GlcNAc(b1-3)Gal(b1-4)GlcNAc(b1-2)Man(a1-6)]Man(b1-4)GlcNAc(b1-4)GlcNAc
# Method in brief: as §1
# [13] = system: Gal(b1-4)GlcNAc(b1-3)Gal(b1-4)GlcNAc(b1-3)Gal(b1-4)GlcNAc(b1-2)Man(a1-3)[Gal(b1-4)GlcNAc(b1-3)Gal(b1-4)GlcNAc(b1-3)Gal(b1-4)GlcNAc(b1-2)Man(a1-6)]Man(b1-4)GlcNAc(b1-4)[Fuc(a1-6)]GlcNAc
# Method in brief: as §1
# [14] = system: Gal(b1-4)GlcNAc(b1-3)Gal(b1-4)GlcNAc(b1-3)Gal(b1-4)GlcNAc(b1-2)[Gal(b1-4)GlcNAc(b1-3)Gal(b1-4)GlcNAc(b1-3)Gal(b1-4)GlcNAc(b1-6)]Man(a1-6)[Gal(b1-4)GlcNAc(b1-3)Gal(b1-4)GlcNAc(b1-3)Gal(b1-4)GlcNAc(b1-2)Man(a1-3)]Man(b1-4)GlcNAc(b1-4)[Fuc(a1-6)]GlcNAc
# Method in brief: as §1
# [15] = system: Gal(b1-3)[Neu5Ac(a2-6)]GlcNAc(b1-6)Gal(b1-4)Glc
# Method in brief: as §1
# [16] = system: Gal(b1-4)GlcNAc(b1-3)Gal(b1-4)GlcNAc(b1-3)Gal(b1-4)GlcNAc(b1-2)Man(a1-3)[Gal(b1-4)GlcNAc(b1-3)Gal(b1-4)GlcNAc(b1-3)Gal(b1-4)GlcNAc(b1-2)Man(a1-6)]Man(b1-4)GlcNAc(b1-4)GlcNAc
# Method in brief: as §1
# Gal(b1-4)Glc6S = system: Gal(b1-4)Glc6S
# Method in brief: as §1
# Gal(b1-4)Gal = system: Gal(b1-4)Gal
# Method in brief: as §1
# [17] = system: Gal(b1-4)GlcNAc(b1-2)Man(a1-6)Man(b1-4)GlcNAc(b1-4)GlcNAc
# Method in brief: as §1
# [18] = system: Gal(b1-4)GlcNAc(b1-3)Gal(b1-4)GlcNAc(b1-2)[Gal(b1-4)GlcNAc(b1-3)Gal(b1-4)GlcNAc(b1-6)]Man(a1-6)[Gal(b1-4)GlcNAc(b1-3)Gal(b1-4)GlcNAc(b1-2)Man(a1-3)]Man(b1-4)GlcNAc(b1-4)[Fuc(a1-6)]GlcNAc
# Method in brief: as §1
# CHI3L1 (Homo sapiens), P36222, sequence (P36222 whole entry): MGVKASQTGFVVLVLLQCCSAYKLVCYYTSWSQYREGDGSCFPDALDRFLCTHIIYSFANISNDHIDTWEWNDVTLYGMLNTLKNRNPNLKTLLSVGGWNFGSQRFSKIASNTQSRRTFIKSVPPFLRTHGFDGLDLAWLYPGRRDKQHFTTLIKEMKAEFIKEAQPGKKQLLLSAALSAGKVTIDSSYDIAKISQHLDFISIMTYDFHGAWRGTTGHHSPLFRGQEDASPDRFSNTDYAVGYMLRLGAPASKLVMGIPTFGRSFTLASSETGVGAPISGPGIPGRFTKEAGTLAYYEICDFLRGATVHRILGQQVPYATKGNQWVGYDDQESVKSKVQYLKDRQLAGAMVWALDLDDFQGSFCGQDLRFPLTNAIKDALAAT
# PILRb (Mus musculus), Q2YSF2, sequence (Q2YSF2 entry or part of it): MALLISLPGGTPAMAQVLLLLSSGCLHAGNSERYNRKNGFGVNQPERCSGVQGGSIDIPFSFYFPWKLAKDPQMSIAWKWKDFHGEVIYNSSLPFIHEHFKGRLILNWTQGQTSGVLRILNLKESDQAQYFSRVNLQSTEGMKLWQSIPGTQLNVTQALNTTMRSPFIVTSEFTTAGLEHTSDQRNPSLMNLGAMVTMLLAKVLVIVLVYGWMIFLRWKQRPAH
# Aggrecan (Rattus norvegicus), NP_071526, sequence (chain, as listed by the source): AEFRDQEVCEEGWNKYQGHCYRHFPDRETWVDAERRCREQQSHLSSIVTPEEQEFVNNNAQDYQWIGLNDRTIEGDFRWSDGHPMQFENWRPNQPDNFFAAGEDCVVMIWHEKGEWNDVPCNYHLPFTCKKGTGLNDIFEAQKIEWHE
# 6RG (Lolium perenne), sequence (chain, as listed by the source): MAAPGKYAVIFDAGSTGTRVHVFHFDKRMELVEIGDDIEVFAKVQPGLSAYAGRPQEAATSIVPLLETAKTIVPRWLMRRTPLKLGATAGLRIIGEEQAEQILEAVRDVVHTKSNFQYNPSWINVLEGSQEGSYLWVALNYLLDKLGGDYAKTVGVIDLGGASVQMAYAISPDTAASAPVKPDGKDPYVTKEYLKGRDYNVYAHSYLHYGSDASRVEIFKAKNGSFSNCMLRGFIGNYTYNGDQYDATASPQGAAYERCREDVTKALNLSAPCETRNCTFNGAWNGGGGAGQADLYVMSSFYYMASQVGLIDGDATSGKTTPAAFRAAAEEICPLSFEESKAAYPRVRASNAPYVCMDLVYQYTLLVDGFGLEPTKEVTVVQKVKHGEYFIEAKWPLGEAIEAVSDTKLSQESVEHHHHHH
# Avaren (Actinomycete K97), sequence (chain, as listed by the source): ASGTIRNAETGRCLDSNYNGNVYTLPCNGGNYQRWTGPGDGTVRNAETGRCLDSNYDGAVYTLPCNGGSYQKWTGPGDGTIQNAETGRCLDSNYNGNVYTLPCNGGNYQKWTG
# 6RG (Lolium perenne), B9U140, sequence (B9U140 entry or part of it): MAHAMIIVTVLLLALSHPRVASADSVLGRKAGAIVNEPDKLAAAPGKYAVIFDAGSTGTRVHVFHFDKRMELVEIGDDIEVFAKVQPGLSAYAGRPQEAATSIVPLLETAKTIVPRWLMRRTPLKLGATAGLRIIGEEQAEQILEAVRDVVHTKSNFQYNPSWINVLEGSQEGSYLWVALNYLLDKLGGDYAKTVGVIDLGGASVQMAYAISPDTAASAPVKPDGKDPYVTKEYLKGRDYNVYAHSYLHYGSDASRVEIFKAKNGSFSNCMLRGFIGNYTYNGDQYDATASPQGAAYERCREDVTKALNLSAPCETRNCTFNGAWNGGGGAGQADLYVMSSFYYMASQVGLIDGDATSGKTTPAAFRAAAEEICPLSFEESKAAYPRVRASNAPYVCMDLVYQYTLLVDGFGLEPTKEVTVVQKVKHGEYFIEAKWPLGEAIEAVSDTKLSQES
# wLAT-1A (Homo sapiens), Q01650, sequence (Q01650 whole entry): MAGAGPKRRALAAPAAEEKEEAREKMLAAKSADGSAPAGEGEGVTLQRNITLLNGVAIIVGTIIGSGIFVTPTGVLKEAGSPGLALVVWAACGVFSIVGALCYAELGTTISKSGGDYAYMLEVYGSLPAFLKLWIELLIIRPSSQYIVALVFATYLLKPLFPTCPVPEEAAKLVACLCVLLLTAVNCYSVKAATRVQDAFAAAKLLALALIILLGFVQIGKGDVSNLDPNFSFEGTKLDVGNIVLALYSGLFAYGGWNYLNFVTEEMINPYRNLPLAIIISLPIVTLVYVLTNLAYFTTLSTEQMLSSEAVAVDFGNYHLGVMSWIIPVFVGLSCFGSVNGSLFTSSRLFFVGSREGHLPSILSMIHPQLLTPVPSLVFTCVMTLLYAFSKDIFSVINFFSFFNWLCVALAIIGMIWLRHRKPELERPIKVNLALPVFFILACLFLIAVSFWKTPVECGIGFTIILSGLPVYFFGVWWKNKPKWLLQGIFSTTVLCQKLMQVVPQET
# PILRa (Mus musculus), Q2YSF3, sequence (Q2YSF3 entry or part of it): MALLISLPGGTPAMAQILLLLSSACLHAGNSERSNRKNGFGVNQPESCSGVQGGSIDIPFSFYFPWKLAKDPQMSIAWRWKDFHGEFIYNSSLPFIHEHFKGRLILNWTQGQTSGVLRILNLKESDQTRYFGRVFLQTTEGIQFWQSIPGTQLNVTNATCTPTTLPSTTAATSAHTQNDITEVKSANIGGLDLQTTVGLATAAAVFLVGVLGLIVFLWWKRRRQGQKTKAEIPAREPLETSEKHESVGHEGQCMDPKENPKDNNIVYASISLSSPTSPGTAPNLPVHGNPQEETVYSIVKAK
# Regenerating Gene IV (Homo sapiens), Q9BYZ8, sequence (Q9BYZ8 whole entry, looked up): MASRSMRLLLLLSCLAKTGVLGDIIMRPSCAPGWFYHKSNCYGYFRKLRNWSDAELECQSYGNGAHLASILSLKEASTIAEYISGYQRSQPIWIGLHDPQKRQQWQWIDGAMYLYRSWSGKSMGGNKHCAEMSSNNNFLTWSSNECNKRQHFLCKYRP
# Neurocan (Homo sapiens), O14594, sequence (O14594 other isoform, or with tags, fused parts or gaps): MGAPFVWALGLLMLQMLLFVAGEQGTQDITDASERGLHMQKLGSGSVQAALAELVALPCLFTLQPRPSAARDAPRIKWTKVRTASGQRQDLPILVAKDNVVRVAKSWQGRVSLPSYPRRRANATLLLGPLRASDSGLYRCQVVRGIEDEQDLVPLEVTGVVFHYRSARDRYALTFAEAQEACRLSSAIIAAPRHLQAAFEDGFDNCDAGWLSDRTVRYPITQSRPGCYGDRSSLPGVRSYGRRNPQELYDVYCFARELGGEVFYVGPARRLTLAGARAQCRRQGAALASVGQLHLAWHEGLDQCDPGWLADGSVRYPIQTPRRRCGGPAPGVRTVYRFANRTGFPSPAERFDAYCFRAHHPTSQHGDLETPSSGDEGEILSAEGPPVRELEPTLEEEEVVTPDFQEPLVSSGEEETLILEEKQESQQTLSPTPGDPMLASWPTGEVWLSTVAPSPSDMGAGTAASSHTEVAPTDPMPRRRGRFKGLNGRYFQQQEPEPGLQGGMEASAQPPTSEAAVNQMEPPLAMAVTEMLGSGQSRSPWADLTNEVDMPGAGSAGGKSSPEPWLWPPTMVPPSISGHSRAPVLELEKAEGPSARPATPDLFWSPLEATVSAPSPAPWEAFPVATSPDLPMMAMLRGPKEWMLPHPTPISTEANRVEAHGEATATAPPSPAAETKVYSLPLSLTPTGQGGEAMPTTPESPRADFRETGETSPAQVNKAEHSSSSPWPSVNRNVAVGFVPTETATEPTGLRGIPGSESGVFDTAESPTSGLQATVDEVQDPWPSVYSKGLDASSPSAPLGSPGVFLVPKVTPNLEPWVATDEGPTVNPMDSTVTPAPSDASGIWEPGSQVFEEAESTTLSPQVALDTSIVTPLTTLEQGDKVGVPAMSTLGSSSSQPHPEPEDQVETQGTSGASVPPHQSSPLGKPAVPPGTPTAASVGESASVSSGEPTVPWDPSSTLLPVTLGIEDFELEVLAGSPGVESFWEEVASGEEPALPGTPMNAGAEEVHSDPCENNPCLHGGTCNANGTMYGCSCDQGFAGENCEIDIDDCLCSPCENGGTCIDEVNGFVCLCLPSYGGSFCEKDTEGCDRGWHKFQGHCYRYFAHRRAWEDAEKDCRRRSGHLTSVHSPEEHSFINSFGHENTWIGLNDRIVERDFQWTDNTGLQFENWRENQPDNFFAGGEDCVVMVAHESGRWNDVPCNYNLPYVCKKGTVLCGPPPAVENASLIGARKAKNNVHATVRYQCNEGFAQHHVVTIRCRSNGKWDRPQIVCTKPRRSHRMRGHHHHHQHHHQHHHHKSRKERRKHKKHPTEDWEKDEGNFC
# C3b (Homo sapiens), P01024, sequence (P01024 23-667): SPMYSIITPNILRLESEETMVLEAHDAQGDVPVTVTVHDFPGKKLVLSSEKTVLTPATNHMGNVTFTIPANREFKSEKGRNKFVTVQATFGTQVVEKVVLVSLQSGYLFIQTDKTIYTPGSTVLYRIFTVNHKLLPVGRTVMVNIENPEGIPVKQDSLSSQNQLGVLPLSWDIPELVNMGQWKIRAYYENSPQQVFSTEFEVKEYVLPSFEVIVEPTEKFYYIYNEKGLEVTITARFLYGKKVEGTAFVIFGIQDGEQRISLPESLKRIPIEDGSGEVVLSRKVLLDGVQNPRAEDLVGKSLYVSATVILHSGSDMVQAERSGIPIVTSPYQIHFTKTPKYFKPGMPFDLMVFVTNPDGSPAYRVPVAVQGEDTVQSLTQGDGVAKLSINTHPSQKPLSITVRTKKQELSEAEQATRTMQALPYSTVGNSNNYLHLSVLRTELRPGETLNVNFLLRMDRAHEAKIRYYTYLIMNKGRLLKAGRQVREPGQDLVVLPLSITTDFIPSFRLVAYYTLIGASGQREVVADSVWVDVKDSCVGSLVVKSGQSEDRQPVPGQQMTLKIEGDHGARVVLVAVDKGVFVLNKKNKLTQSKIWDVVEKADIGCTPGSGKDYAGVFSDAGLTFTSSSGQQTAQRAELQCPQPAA
substance,measurement,setting,value
"HARE (Homo sapiens), Q8WWQ8",glycan array binding signal (z-score),[1],-0.451
same,glycan array binding signal (z-score),[2],1.92
"Neurocan (Homo sapiens), O14594",glycan array binding signal (z-score),[3],0.015
"PILRa (Mus musculus), Q2YSF3",glycan array binding signal (z-score),[4],-0.088
"wLAT-1A (Homo sapiens), Q01650",glycan array binding signal (z-score),[5],-0.62
"Siglec-8 (Homo sapiens), Q9NYZ4",glycan array binding signal (z-score),[6]; mutation: R125K,-0.408
same,glycan array binding signal (z-score),[3],-0.306
same,glycan array binding signal (z-score),[7],-0.08
same,glycan array binding signal (z-score),[8]; mutation: R125K,-0.535
same,glycan array binding signal (z-score),[9],-0.068
same,glycan array binding signal (z-score),[10],-0.067
same,glycan array binding signal (z-score),[11]; mutation: R125K,-0.113
same,glycan array binding signal (z-score),[12],0.515
same,glycan array binding signal (z-score),[12]; mutation: R125K,2.56
same,glycan array binding signal (z-score),[13],0.69
same,glycan array binding signal (z-score),[14]; mutation: R125K,0.13
"6RG (Lolium perenne), B9U140",glycan array binding signal (z-score),[15],-0.249
Avaren (Actinomycete K97),glycan array binding signal (z-score),[8],-0.121
same,glycan array binding signal (z-score),[16],-0.051
"C3b (Homo sapiens), P01024",glycan array binding signal (z-score),[6],0.283
"Aggrecan (Rattus norvegicus), NP_071526",glycan array binding signal (z-score),[6],4.94
same,glycan array binding signal (z-score),[15],-0.144
6RG (Lolium perenne),glycan array binding signal (z-score),[1],-0.16
same,glycan array binding signal (z-score),[15],4.25
"Regenerating Gene IV (Homo sapiens), Q9BYZ8",glycan array binding signal (z-score),Gal(b1-4)Glc6S,2.4
"PILRb (Mus musculus), Q2YSF2",glycan array binding signal (z-score),[5],-0.547
same,glycan array binding signal (z-score),Gal(b1-4)Gal,0.167
same,glycan array binding signal (z-score),Gal(b1-4)Glc6S,1.22
same,glycan array binding signal (z-score),[9],-0.5
"CHI3L1 (Homo sapiens), P36222",glycan array binding signal (z-score),[3],-0.118
same,glycan array binding signal (z-score),[17],-0.062
same,glycan array binding signal (z-score),[11],-0.131
MpAFP RI GFP (Marinomonas primoryensis),glycan array binding signal (z-score),[1],-0.258
same,glycan array binding signal (z-score),Gal(b1-4)Gal,-0.4
same,glycan array binding signal (z-score),[12],2.61
same,glycan array binding signal (z-score),[18],5.48
same,glycan array binding signal (z-score),[14],3.87

# From the supplement of paper PMC8728848
